# Compounds with a hit are over-represented: about 4.2% of the library has one in this group of screens.
# ssDAF-12 act – activators of S. stercoralis DAF-12 nuclear receptor | HEK293 ssDAF-12/GRIP1 lit1-tk-luc reporter, luminescence; % of 3 µM dafachronic acid response | actives 1% (n = 370,000) | activation, % at 6.8 µM;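 active means activation above the mean over all tested compounds plus 3 SD, cut at about 0.9% in these data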;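 further: 0% = DMSO-only wells and 100% = 3 µM delta7-dafachronic acid wells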
# hgDAF12 agonist – hgDAF-12 agonism, primary luciferase screen; HEK293 GAL4-hgDAF12 UAS-luciferase reporter, agonist luminescence; normalized to butyrate control; actives 1.8% (n = 370,000); AID 687014; activation, % at 6.8 µM;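 active means activation above a cutoff set at the mean of all screened compounds plus 3 SD, cut at about 10% in these data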;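 further: 0% = DMSO wells and 100% = sodium butyrate wells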
# DAX1 inh – DAX1 (NR0B1) inhibition, primary screen; actives 1.1% (n = 370,000); HEK293T StAR-luciferase reporter, SF-1/DAX-1 repression relief; inhibition, % at 6.8 µM;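 active means inhibition above the mean over all tested compounds plus 3 SD, cut at about 3.6% in these data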;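 further: 0% = DAX-1 cells with DMSO and 100% = cells lacking DAX-1 with DMSO; higher inhibition means more luminescence from relief of DAX-1 repression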
# SMARCA2 activ – increases SMARCA2 function in MMTV reporter cells; MG213 cells, MMTV-luciferase reporter, dexamethasone, overnight; activation, % at 9.1 µM; actives 1% (n = 370,000); in the data active means activation above about 7.8%;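 further: 0% = vehicle wells and 100% = reference activator wells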
# hcDAF-12 act – activates DAF-12 receptor from parasite H. contortus; actives 1.4% (n = 370,000); activation, % at 6.8 µM; AID 652067; HEK293 hcDAF-12 lit1-tk-luc reporter, luminescence; 0% DMSO, 100% Δ7-dafachronic acid;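 active means activation above the mean of all tested compounds plus 3 SD, cut at about 5.5% in these data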;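 further: 100% = response to 3 µM Δ7-dafachronic acid high control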
# * = called active by the depositor; . = no result given.
SMILES,ssDAF-12 act,hgDAF12 agonist,DAX1 inh,SMARCA2 activ,hcDAF-12 act
COc1ccc(NC(=O)c2ccc3c(c2)NC(=O)CS3)cc1,-1,5,4.4*,-1,4
C[C@H](CO)N1C[C@H](C)[C@@H](CN(C)C(=O)c2ccc(N3CCN(C)CC3)cc2)OCc2cn(nn2)CCCC1=O,-1,2,0,-2,1
COc1cccc(NC(=O)C2=COCCO2)c1,-1,2,3.7*,0,4
CC(=O)c1ccccc1NS(=O)(=O)c1ccccc1Cl,-1,12*,0,1,-2
O=C(NC1CCCCN(Cc2cccc(F)c2)C1=O)c1ccc2ccccc2c1 (stereo not drawn),-1,2,0,1,-3
COc1ccc(OCC(=O)N/N=C2\CCCc3ccccc32)cc1,1.0*,-3,0,0,3
O=C(N/N=C/c1cccc(O)c1)c1ccc(COc2ccc3c(c2)CCC3)o1,0,8,1,5,1
COc1ccc(CNC(=O)Cc2csc(Nc3nc(=S)[nH]c4ccccc34)n2)cc1,1.0*,-3,1,1,5
C[C@H]1[C@@H](OC(=O)Nc2ccc(Br)cc2)CC[C@@]23CCCN2C(=O)CCC[C@@H]13,-2,-2,.,.,-2
O=C1c2ccccc2C(=O)N1CC(O)CN1CCOCC1 (stereo not drawn),3.9*,-1,-1,3,1
CCOC(=O)c1cnc(/N=C/N(C)C)s1,-1,1,0,7.9*,-2
Cn1cc(/C=C(\NC(=O)c2ccccc2)C(=O)NCCCN2CCOCC2)c2ccccc21,1.3*,0,-1,-1,2
FC(F)(F)Oc1ccc(Nc2nc3ccccc3o2)cc1,0,9,1,2,5.7*
CC[C@H](C)[C@@H](N)C(=O)NC[C@H]1O[C@@H](n2cnc3c(=O)[nH]c(N)nc32)[C@H](O)[C@@H]1O,0,-1,0,-4,1
CCOC(=O)[C@]12CCCC3=C1N(CCC3)C(=O)[C@@H](CC(=O)NCc1cccc3ccccc13)C2,-2,-1,0,0,-3
N/C(=N\OC(=O)Cc1ccc(-c2ccccc2)cc1)c1ccccn1,-1,-1,-1,0,-1
CCCCNS(=O)(=O)CC1NCc2cc(F)ccc21 (stereo not drawn),-2,-2,1,2,-1
O=C(Nc1nc2ccccc2s1)c1ccccc1[N+](=O)[O-],1.2*,7,1,3,2
O=P(c1ccccc1)(c1ccccc1)C(O)c1ccccn1 (stereo not drawn),1.2*,1,0,7,-1
Cc1ccc2nc(NC(=O)COC(=O)c3ccncc3)sc2c1,-1,9,2,5,1
O=C(Cc1ccccc1)c1ccc(N2CCOCC2)cc1,-1,11*,1,5,1
CCCOC1CCCN(C(=O)CCc2nnc(Cc3cccc(C)c3)o2)C1 (stereo not drawn),-1,11*,1,0,3
O=C(N/N=C/c1ccc(Cl)cc1Cl)c1ccc2nc[nH]c2c1,-1,0,-1,2,-1
c1ccc(-c2nnc(NC3=NCCC3)o2)cc1,0,10,4.1*,-2,5
Cc1cc(/C=N/NC(=O)c2cccc(F)c2)c(C)n1-c1ccccc1,0,11*,2,6,2
SMILES,ssDAF-12 act,hgDAF12 agonist,DAX1 inh,SMARCA2 activ,hcDAF-12 act
COc1cccc(C(=O)Nc2nc(-c3ccncc3)cs2)c1,-2,-3,-1,-1,-3
COc1cc(NC(=O)c2cc3sccc3n2C)cc(OC)c1,0,10,2,4,6.0*
CC(c1nnc(SCC(=O)N(C)C2CCS(=O)(=O)C2)n1-c1ccccc1)N(C)C (stereo not drawn),-1,1,3.7*,-2,-1
Cc1cc(C(=O)NCCC2=CCCCC2)ccc1[N+](=O)[O-],-1,11*,3,3,3
Nc1c(C(=O)c2ccc(Br)cc2)oc2ccccc12,0,10,2,2,5
COc1ccc(S[C@]2(C(=O)N3CCN(c4ncccn4)CC3)CC(=O)N(S(=O)(=O)c3ccc(F)cc3)[C@@H]2c2ccc(OC)cc2)cc1,-2,1,-3,-1,-1
COCCCN1C(=O)[C@H](CC(=O)N2CCC(c3ccccc3)CC2)[C@]2(C(=O)OC)CCCCC=C12,0,5,0,-4,-2
COC(=O)c1c(NC(C)=O)sc(C(=O)Nc2ccccc2F)c1C,-1,13*,3,1,1
O=C(N/N=C/c1c(Cl)cccc1Cl)c1n[nH]c2c1CCCC2,-2,8,1,0,-1
Cc1ccc2oc(=O)c(/C=C(\O)c3cccs3)nc2c1,1,8,2,5,5.6*
CC(=O)C(C)Oc1ccc2c3c(c(=O)oc2c1)CCCCC3 (stereo not drawn),-1,11*,0,6,4
C[C@H](CO)N1C[C@H](C)[C@H](CN(C)C(=O)Nc2ccc3c(c2)OCCO3)OCc2cnnn2CCCC1=O,0,-4,-2,-1,-1
CCCCCCN1CCS(=O)(=O)N(Cc2ccc(F)cc2)C(C(=O)OC)C1 (stereo not drawn),-1,1,-1,-2,-1
Cn1cc(/C=C2\SC(=S)N(NC(=O)c3ccccc3)C2=O)c2ccccc21,1.0*,1,-1,-4,4
CCN(CC)C(=O)CC[C@H]1CC[C@]2(CCCN(Cc3cccs3)C2)O1,-1,0,0,-3,-1
Cc1ccsc1C(=O)OCc1cc(=O)n2ccsc2n1,0.9*,13*,4.3*,7,2
COc1ccc(-c2cc3c(=O)n(CC(=O)Nc4ccc(Cl)cc4)nc(C)n3n2)cc1,-1,1,1,-4,6.4*
Cc1ccc2nc(-c3ccc(C#N)cc3)c(Cc3ccccc3)n2c1,-1,11*,2,4,3
COC(=O)C[C@H]1CC[C@H](NC(=O)Nc2ccccc2F)[C@@H](CO)O1,0,0,1,-2,0
COc1cc(/C=C/c2noc(-c3ccccc3O)n2)cc(OC)c1OC,-1,2,0,3,-2
Cn1c(-c2ccccc2F)cc2onc(-c3ccccc3)c2c1=O,0,12*,5.0*,7,4
CCOC(=O)[C@]12CCCC=C1N(Cc1ccccc1)C(=O)[C@H](CC(=O)N1CCN(C(=O)c3ccco3)CC1)C2,-1,-1,1,0,-1
CC(=O)Nc1ccc(NC(=O)COC(=O)CCc2nc3ccccc3s2)cc1,-1,2,0,-4,1
COc1cccc2cc(C(=O)N3CCCc4ccccc43)oc12,-1,3,-1,2,-4

# From PubChem BioAssay
